Data on 14 compounds can be found in PubChem BioAssay (NCI).

Test systems include NCI-H23 lung; NCI-H226 lung; NCI-H322M lung; HOP-62 NSCLC; NCI-H460 lung; HOP-92 NSCLC; NCI-H522 lung; A549/ATCC NSCLC; 786-0 renal; COLO 205 colon.
What all share (assay): NCI-60 one-dose screen, 48 h (100 = growth as untreated, 0 = no growth, -100 = all killed)
What all share (conditions): 10 µM unless noted

Compounds without any hit were thinned out: in the full panel of roughly 83,000, 20% have a hit.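 Plates (96-well) were seeded with cells, treated with compound at one concentration, and incubated for 48 hours before percent growth was determined.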 Unmarked numbers belong to inactive results. The source made the active and inactive calls. The calls were made as follows: active = growth percent below 10; inactive = the rest.

For `CC(=O)O[C@H]1CC2CCC3C(CC[C@@]4(C)C3C[C@H]([N+]3(C)CCCCC3)[C@@H]4OC(C)=O)[C@@]2(C)C[C@@H]1N1CCCCC1` (stereo partly drawn), the growth with NCI-H23 lung was 102%; in the assay with NCI-H226 lung, 106%; with NCI-H322M lung it was 110%; in the assay with HOP-62 NSCLC it was 114%; with NCI-H460 lung, 111%; in the assay with HOP-92 NSCLC, 86.5%. The growth in the assay with NCI-H522 lung was 95.8%; in the assay with A549/ATCC NSCLC it was 101%; with 786-0 renal, 106%; in the assay with COLO 205 colon, 104%.
As for `CCN(CC)CCCCCNc1cc(OC(=O)c2ccc(Cl)cc2)cc2cccnc12`, the growth with NCI-H23 lung is 93.9%; in the assay on NCI-H226 lung, 105%; with NCI-H322M lung, 106%; in the assay with HOP-62 NSCLC it was 95.8%; with NCI-H460 lung it was 110%; with HOP-92 NSCLC, 38.2%. The growth is 24.4% with NCI-H522 lung, 95.3% with A549/ATCC NSCLC, 106% with 786-0 renal and 33.9% in the assay on COLO 205 colon.
Turning to `CCN1C(=S)N(c2ccccc2)C2C1NN=c1s/c(=C3\C(=O)N(C(C)C)c4ccccc43)c(=O)n12` (stereo not drawn), the growth in the assay with NCI-H23 lung is 75.4%; in the assay with NCI-H226 lung, 66.7%; in the assay with NCI-H322M lung, 82.8%; in the assay on HOP-62 NSCLC, 73.4%; in the assay on NCI-H460 lung it was 47.8%; with HOP-92 NSCLC, 100%. Moreover, the growth in the assay on NCI-H522 lung is 78.6%; with A549/ATCC NSCLC, 57.8%; in the assay with 786-0 renal it was 93.7%; with COLO 205 colon it was 89.4%.
As to `CCSC(SCC)c1ccc(Cl)cc1`, the growth is 95.1% with NCI-H23 lung; 102% in the assay on NCI-H226 lung; 123% in the assay on NCI-H322M lung; 98.5% in the assay on HOP-62 NSCLC; 103% with NCI-H460 lung; 101% with HOP-92 NSCLC. The growth in the assay on NCI-H522 lung was 107%; in the assay on A549/ATCC NSCLC, 102%; in the assay on 786-0 renal, 110%; in the assay on COLO 205 colon it was 117%.
As to `O=C(Nc1nc2cc(C(=O)N3CCN(C(c4ccccc4)c4ccccc4)CC3)ccc2o1)c1ccc(NC2CCCCC2)c([N+](=O)[O-])c1`, the growth in the assay with NCI-H23 lung is 69.5%; with NCI-H226 lung, 65.1%; in the assay with NCI-H322M lung, 59.4%; with HOP-62 NSCLC, 47.4%; with NCI-H460 lung it was 46.8%; in the assay on HOP-92 NSCLC, 73.3%. Also, the growth is 64.2% in the assay on NCI-H522 lung, 53.6% in the assay on 786-0 renal and 79.7% with COLO 205 colon.
For `CS(=O)(=O)Nc1cncc(-c2ccc3ncnc(Nc4cncc(Cl)c4)c3c2)c1`, the growth in the assay with NCI-H23 lung is 80%; in the assay with NCI-H226 lung, 80.8%; with NCI-H322M lung, 71.7%; with HOP-62 NSCLC, 73.4%; in the assay on NCI-H460 lung, 103%; with HOP-92 NSCLC it was 31.5%. In addition, the growth is 50.2% in the assay on NCI-H522 lung, 81.7% in the assay on A549/ATCC NSCLC, 82.3% in the assay on 786-0 renal and 93.8% in the assay on COLO 205 colon.
With `O=C(c1ccncc1)N1N=C(c2ccc(Cl)cc2)C[C@H]1c1cn(-c2ccccc2)nc1-c1ccccc1`, the growth is 91.5% in the assay with NCI-H23 lung; 89.9% in the assay on NCI-H226 lung; 92.7% in the assay on NCI-H322M lung; 92.8% with HOP-62 NSCLC; 88.2% in the assay with NCI-H460 lung; 67% in the assay on HOP-92 NSCLC. Besides, the growth with NCI-H522 lung is 96.1%; with A549/ATCC NSCLC it was 81.7%; in the assay with 786-0 renal it was 97.9%; in the assay on COLO 205 colon, 119%.
`Cn1ccnc1C(=O)/C=C/c1ccc(C(=O)Nc2ccccc2O)cc1`: the growth in the assay with NCI-H23 lung is 30.6%; in the assay on NCI-H226 lung, 63.4%; in the assay with NCI-H322M lung, 45.3%; with HOP-62 NSCLC, 12.7%; in the assay with NCI-H460 lung, 8.78% (active); with HOP-92 NSCLC, 81.4%. In addition, the results for the growth in the assay with NCI-H522 lung, in the assay on 786-0 renal and in the assay with COLO 205 colon were 60.4%, 9.95% (active) and 56.5%, respectively.
On to `O=C(OC(CO)C(=O)NC12CC3CC(CC(C3)C1)C2)c1ccc(Cl)cc1` (stereo not drawn), for which the growth with NCI-H23 lung was 105%; in the assay on NCI-H226 lung, 92.4%; in the assay with NCI-H322M lung, 102%; with HOP-62 NSCLC, 103%; in the assay on NCI-H460 lung it was 107%; in the assay with HOP-92 NSCLC, 87.2%. Also, the values for the growth with NCI-H522 lung, with 786-0 renal and with COLO 205 colon were 99.3%, 101% and 110%, respectively.
Take `c1cc2c(ccc3[nH]c(-c4ccc5[nH]ncc5c4)c4c(c32)CCCC4)n1`: the growth in the assay on NCI-H23 lung was 74.3%; in the assay with NCI-H226 lung, 58.6%; in the assay with NCI-H322M lung, 92.2%; in the assay with HOP-62 NSCLC, 42.5%; in the assay with NCI-H460 lung it was 22.3%; with HOP-92 NSCLC, 40%. The values for the growth with NCI-H522 lung, in the assay on 786-0 renal and with COLO 205 colon were 47.4%, 56% and 58%, respectively.
Turning to `CCOC(=O)C1=C(c2ccccc2)N=C2SC=C(c3ccc(Cl)cc3)N2C1c1ccc(Cl)cc1` (stereo not drawn), the growth in the assay with NCI-H23 lung is 64.2%; in the assay on NCI-H226 lung it was 79.5%; in the assay on NCI-H322M lung it was 88.5%; in the assay on HOP-62 NSCLC, 91.6%; in the assay with NCI-H460 lung, 83.3%; in the assay on HOP-92 NSCLC it was 69.8%. Further, the growth in the assay with NCI-H522 lung was 79.9%; in the assay with 786-0 renal, 84.4%; with COLO 205 colon, 76.2%.
In the case of `COc1ccc(/C=C/C(=O)c2cc3c(N)c(C(=O)Nc4cccc5ccccc45)sc3nc2C)cc1`, the growth is 85.1% with NCI-H23 lung; 85% in the assay on NCI-H226 lung; 95.8% with NCI-H322M lung; 74.5% with HOP-62 NSCLC; 75.9% in the assay on NCI-H460 lung; 77.1% with HOP-92 NSCLC. Moreover, the growth in the assay on NCI-H522 lung is 26.1%; in the assay with A549/ATCC NSCLC it was 68.7%; in the assay with 786-0 renal it was 46.4%; in the assay with COLO 205 colon, 103%.
Regarding `COc1ccc2c(c1OC)CO[C@@H]2[C@H]1c2c(cc3c(c2OC)OCO3)CCN1S(=O)(=O)c1cn(C)cn1`, the growth was 32.9% in the assay on NCI-H23 lung; 73.6% in the assay on NCI-H226 lung; 48% in the assay on NCI-H322M lung; 30.9% in the assay on HOP-62 NSCLC; 6.13% (active) with NCI-H460 lung; 60.7% with HOP-92 NSCLC. For the same compound, the growth is 19.4% with NCI-H522 lung, 41.9% with 786-0 renal and 0.532% (active) with COLO 205 colon.
As for `Cc1ccc2c(Cn3cc(CSc4nc5ccccc5o4)nn3)cc(=O)oc2c1`, the growth is 96.1% in the assay with NCI-H23 lung; 110% with NCI-H226 lung; 104% in the assay on NCI-H322M lung; 105% with HOP-62 NSCLC; 110% with NCI-H460 lung; 110% in the assay with HOP-92 NSCLC. Also, the growth was 97.6% with NCI-H522 lung, 105% in the assay with 786-0 renal and 111% in the assay with COLO 205 colon.
